Measurements reported in PubChem BioAssay (NCI).
Compounds without any hit were thinned out: in the full panel of roughly 79,000, 15% have a hit. Calls of active or inactive are those of the source. Rule as the data show it: active = growth inhibition above about 70%; inactive = the rest.

Legend:
[1] = NCI Yeast Anticancer Drug Screen. Data for the rad52 strain (AID 147);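 also: 0% = growth of vehicle-treated control cultures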; conditions: S. cerevisiae rad52 mutant growth inhibition, stronger effect = higher value
Outline: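 Yeast strain carrying a DNA damage repair alteration was exposed to test compounds. Growth inhibition was measured relative to vehicle-treated controls.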

[2] = NCI Yeast Anticancer Drug Screen. Data for the wt1 strain (AID 149);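 also: 0% = growth of vehicle-treated wt1 cultures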; conditions: S. cerevisiae wt1 strain (SPY 50644) growth inhibition, stronger effect = higher value
Outline: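 Yeast wt1 strain exposed to compounds; growth inhibition measured relative to vehicle-treated controls.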

[3] = NCI Yeast Anticancer Drug Screen. Data for the rad50EPP+ strain (AID 151);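 also: 0% = growth of vehicle-treated control cultures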; conditions: S. cerevisiae rad50 mutant strain, stronger effect = higher value
Outline: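 Yeast strain carrying rad50 alteration (rad50EPP+) exposed to compounds; growth inhibition measured relative to vehicle-treated controls.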

[4] = NCI Yeast Anticancer Drug Screen. Data for the mgt1 strain (AID 153); conditions: S. cerevisiae mgt1 mutant growth inhibition, stronger effect = higher value
Outline: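 Yeast mgt1 strain (DNA repair/cell-cycle alteration panel) exposed to compounds; growth inhibition measured relative to vehicle-treated controls.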

[5] = NCI Yeast Anticancer Drug Screen. Data for the rad50 strain (AID 155);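 also: 0% = growth of vehicle-only cultures of the same strain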; conditions: S. cerevisiae rad50 strain growth inhibition, stronger effect = higher value
Outline: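 Yeast carrying a defined DNA repair defect were exposed to test compounds, and growth was compared with vehicle-treated controls to give percent inhibition.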

[6] = NCI Yeast Anticancer Drug Screen. Data for the mec2-1 strain (AID 157); conditions: S. cerevisiae mec2-1 strain, stronger effect = higher value
Outline: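 mec2-1 yeast strain, carrying an alteration in DNA damage repair or cell cycle control, was exposed to compounds; growth inhibition was measured relative to vehicle-treated controls.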

[7] = NCI Yeast Anticancer Drug Screen. Data for the rad14 strain (AID 159);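 also: 0% = growth of vehicle-treated control cultures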; conditions: S. cerevisiae rad14 strain growth inhibition, stronger effect = higher value
Outline: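 Yeast cells carrying a defined DNA-repair defect were exposed to compounds, and growth inhibition was calculated relative to vehicle-treated control cultures.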

[8] = NCI Yeast Anticancer Drug Screen. Data for the sgs1 mgt1 strain (AID 161);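 also: 0% = growth of cultures given vehicle only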; conditions: S. cerevisiae sgs1 mgt1 strain, stronger effect = higher value
Outline: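 This yeast growth screen uses a strain with defined DNA-repair lesions; compound-treated growth is compared with vehicle-treated growth.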

[9] = NCI Yeast Anticancer Drug Screen. Data for the CLN2oe strain (AID 163);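 also: 0% = growth of vehicle-only control cultures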; conditions: S. cerevisiae CLN2oe strain, stronger effect = higher value
Outline: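 Yeast cells carrying a defined cell-cycle control alteration were exposed to test compounds. Growth inhibition was scored against vehicle-treated control cultures.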

[10] = NCI Yeast Anticancer Drug Screen. Data for the cln2 rad14 strain (AID 165);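 also: 0% = growth equal to vehicle treated cultures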; conditions: S. cerevisiae cln2 rad14 strain, stronger effect = higher value
Outline: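 Yeast carrying cln2 and rad14 alterations (cell cycle control and DNA damage repair) were exposed to compounds. Growth inhibition was measured against vehicle-treated controls.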

[11] = NCI Yeast Anticancer Drug Screen. Data for the bub3 strain (AID 167); conditions: S. cerevisiae bub3 mutant strain, stronger effect = higher value
Outline: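 Compounds were applied to a genetically altered yeast strain carrying a cell-cycle control defect. Growth inhibition was scored against vehicle-treated controls.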

[12] = NCI Yeast Anticancer Drug Screen. Data for the wt2 strain (AID 169);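 also: 0% = growth of vehicle-treated yeast cultures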; conditions: S. cerevisiae wt2 strain growth inhibition, stronger effect = higher value
Outline: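 Yeast cells were exposed to test compounds, and growth inhibition was measured relative to vehicle-treated controls.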

[13] = NCI Yeast Anticancer Drug Screen. Data for the mlh1 strain (AID 171);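 also: 0% = growth of vehicle-treated control cultures of the same strain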; conditions: S. cerevisiae mlh1 strain growth inhibition, stronger effect = higher value
Outline: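 Yeast carrying a defined genetic alteration in DNA damage repair or cell cycle control were exposed to test compounds. Growth inhibition was measured relative to vehicle-treated controls.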

[14] = NCI Yeast Anticancer Drug Screen. Data for the mlh1 rad18 strain (AID 175); conditions: S. cerevisiae mlh1 rad18 strain growth inhibition, stronger effect = higher value
Outline: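 Growth inhibition of the yeast strain was measured after compound exposure and expressed relative to vehicle-treated controls. The strain carries defined defects in DNA damage repair.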

[15] = NCI Yeast Anticancer Drug Screen. Data for the rad18 strain (AID 177); conditions: S. cerevisiae rad18 mutant growth inhibition, stronger effect = higher value
Outline: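 Yeast carrying a defined DNA damage repair alteration were exposed to compounds. Growth inhibition was expressed relative to vehicle-treated controls.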

[16] = at 5.0 µM (retest, dose inferred, filed as 0.5)
[17] = at 50.0 µM (retest, dose inferred, filed as 5.0)

Measured: growth inhibition

O=[N+]([O-])CC(SCc1ccccc1)c1ccc2c(c1)OCO2 (stereo unspecified)
inactive: [1]; at 1.2 µM 39% | [1]; at 3.7 µM 34% | [2]; at 1.2 µM 23% | [2]; at 3.7 µM 36% | [3]; at 1.2 µM 44% | [4]; at 1.2 µM 9% | [4]; at 3.7 µM 3% | [4]; at 11.0 µM 47% | [5]; at 1.2 µM 41% | [5]; at 3.7 µM 69% | [5]; [16] 30% | [6]; at 1.2 µM -2% | [6]; at 3.7 µM 42% | [6]; [16] 26% | [7]; at 1.2 µM -2% | [7]; at 3.7 µM 36% | [8]; [16] -4% | [8]; [17] 46% | [9]; at 1.2 µM 3% | [9]; at 3.7 µM 5% | [9]; at 11.0 µM 42% | [10]; [16] 15% | [11]; at 1.2 µM -28% | [11]; at 3.7 µM 13% | [12]; at 1.2 µM 1% | [12]; at 3.7 µM 8% | [12]; at 11.0 µM 47% | [13]; at 1.2 µM 17% | [13]; at 3.7 µM 48% | [15]; at 1.2 µM 7% | [15]; at 3.7 µM 23%
active: [1]; at 11.0 µM 92% | [1]; at 33.0 µM 99% | [1]; at 100.0 µM 97% | [2]; at 11.0 µM 70% | [2]; at 33.0 µM 98% | [2]; at 100.0 µM 98% | [3]; at 3.7 µM 91% | [3]; at 11.0 µM 97% | [3]; at 33.0 µM 98% | [3]; at 100.0 µM 98% | [4]; at 33.0 µM 97% | [4]; at 100.0 µM 97% | [5]; at 11.0 µM 94% | [5]; at 33.0 µM 98% | [5]; [17] 97% | [5]; at 50.0 µM 90% | [5]; at 100.0 µM 98% | [6]; at 11.0 µM 76% | [6]; at 33.0 µM 98% | [6]; [17] 98% | [6]; at 50.0 µM 91.7% | [6]; at 100.0 µM 98% | [7]; at 11.0 µM 71% | [7]; at 33.0 µM 97% | [7]; at 100.0 µM 97% | [8]; at 50.0 µM 92.7% | [9]; at 33.0 µM 97% | [9]; at 100.0 µM 97% | [10]; [17] 97% | [10]; at 50.0 µM 90.2% | [11]; [16] 89% | [11]; at 11.0 µM 91% | [11]; at 33.0 µM 97% | [11]; [17] 96% | [11]; at 50.0 µM 92.2% | [11]; at 100.0 µM 97% | [12]; at 33.0 µM 97% | [12]; at 100.0 µM 97% | [13]; at 11.0 µM 94% | [13]; at 33.0 µM 98% | [13]; at 100.0 µM 97% | [14]; [16] 73% | [14]; [17] 97% | [14]; at 50.0 µM 89.2% | [15]; at 11.0 µM 79% | [15]; at 33.0 µM 98% | [15]; at 100.0 µM 98%

Cc1ccc(C2C(Cl)C(=O)N2n2cnc3ccccc3c2=O)cc1 (stereo unspecified)
active: [11]; [17] 84%
inactive: [1]; at 1.2 µM 6% | [1]; at 3.7 µM 11% | [1]; at 11.0 µM 8% | [1]; at 33.0 µM 9% | [1]; at 100.0 µM -8% | [2]; at 1.2 µM 8% | [2]; at 3.7 µM 14% | [2]; at 11.0 µM 19% | [2]; at 33.0 µM 6% | [2]; at 100.0 µM 6% | [3]; at 1.2 µM -13% | [3]; at 3.7 µM -6% | [3]; at 11.0 µM -3% | [3]; at 33.0 µM 34% | [3]; at 100.0 µM 51% | [4]; at 1.2 µM -15% | [4]; at 3.7 µM -11% | [4]; at 11.0 µM -23% | [4]; at 33.0 µM -19% | [4]; at 100.0 µM -27% | [5]; at 1.2 µM -2% | [5]; at 3.7 µM 0% | [5]; [16] 14% | [5]; at 11.0 µM -6% | [5]; at 33.0 µM -6% | [5]; [17] -4% | [5]; at 50.0 µM -15.2% | [5]; at 100.0 µM -20% | [6]; at 1.2 µM -6% | [6]; at 3.7 µM -12% | [6]; [16] -16% | [6]; at 11.0 µM -10% | [6]; at 33.0 µM -11% | [6]; [17] 10% | [6]; at 50.0 µM 12.5% | [6]; at 100.0 µM -15% | [7]; at 1.2 µM -15% | [7]; at 3.7 µM -19% | [7]; at 11.0 µM -9% | [7]; at 33.0 µM -12% | [7]; at 100.0 µM -4% | [8]; [16] -4% | [8]; [17] 20% | [8]; at 50.0 µM -0.75% | [9]; at 1.2 µM -23% | [9]; at 3.7 µM -43% | [9]; at 11.0 µM -18% | [9]; at 33.0 µM -54% | [9]; at 100.0 µM -20% | [10]; [16] 4% | [10]; [17] 28% | [10]; at 50.0 µM 6.4% | [11]; at 1.2 µM -10% | [11]; at 3.7 µM -7% | [11]; [16] 33% | [11]; at 11.0 µM 3% | [11]; at 33.0 µM 46% | [11]; at 50.0 µM 68.6% | [11]; at 100.0 µM 62% | [12]; at 1.2 µM -15% | [12]; at 3.7 µM -19% | [12]; at 11.0 µM -18% | [12]; at 33.0 µM -23% | [12]; at 100.0 µM -8% | [13]; at 1.2 µM -39% | [13]; at 3.7 µM -39% | [13]; at 11.0 µM -41% | [13]; at 33.0 µM -34% | [13]; at 100.0 µM -4% | [14]; [16] -9% | [14]; [17] 6% | [14]; at 50.0 µM -11.2% | [15]; at 1.2 µM -1% | [15]; at 3.7 µM 6% | [15]; at 11.0 µM -1% | [15]; at 33.0 µM -7% | [15]; at 100.0 µM -5%
